Laboratory results reported in PubChem BioAssay (Tox21).
Records with an inconclusive call do not appear. Calls of active or inactive are those of the source. Unless noted, the call rests on the fitted dose curve; in most records, active means well fitted curve in the direction sought with a large enough effect in the repeat runs; inconclusive means weak or mixed curves; inactive means no such curve, though single readings can be large; an effect the other way counts as inactive or inconclusive.

Key:
[1] = molecular target: Thyrotropin receptor (Homo sapiens) (UniProt P16473); experiment: qHTS assay to identify small molecule agonists of the thyroid stimulating hormone receptor (TSHR) signaling pathway (AID 1224843; calls by dose curve; further: nearly all actives have a fitted effect of over 45% in size; further: potency means the concentration at half of the fitted maximal effect)
Outline: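 Compounds are titrated over 15 concentrations, in triplicate, onto TSHR-HEK293 cells seeded at 800/well. Plates sit 30 min at room temperature before cAMP-d2 and anti-cAMP cryptate are added; signal is read after a further hour.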

[2] = qHTS assay to identify small molecule agonists of the hypoxia (HIF-1) signaling pathway - cell viability counter screen (AID 1224844; calls by dose curve; further: nearly all actives have a fitted effect of over 50% in size)
Outline: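 Cytotoxicity measured by CellTiter-Glo ATP luminescence in the wells also read for beta-lactamase signal. Cells were HRE-bla ME-180 (2,000/well, 0.5% dialyzed FBS), exposed to compounds for 17 h at 37C.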

[3] = qHTS assay to identify small molecule agonists of H2AX (AID 1224845; active means well fitted activation curve with a large enough effect in the signal ratio in the repeat runs, not every such curve was filed as active; the % refers to the signal ratio)
Outline: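 Wild-type CHO-K1 cells plated overnight, then exposed 3 hr at 37C to compounds at 15 concentrations (0.76% DMSO). Lysed, then HTRF anti-pH2AX(S139)-cryptate/anti-H2AX-d2 detection after 24 hr at room temperature; emissions 665 and 620 nm.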

[4] = qHTS assay to identify small molecule agonists of the hypoxia (HIF-1) signaling pathway (AID 1224846; active means well fitted activation curve with a large enough effect in the signal ratio in the repeat runs, not every such curve was filed as active; the % refers to the signal ratio)
Outline: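 Compounds added to ME-180 cells carrying hypoxia-response-element beta-lactamase reporter (0.5% dialyzed FBS, 5 h preplating), 17 h at 37C; agonist activity detected by CCF4-AM B/G FRET read-out.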

[5] = qHTS assay to identify small molecule agonists of H2AX - cell viability counter screen (AID 1224847; calls by dose curve; further: top concentration of the series differs between compounds; nearly all actives have a fitted effect of over 30% in size)
Outline: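 CHO-K1 cells plated overnight at 37C, then exposed 3 h at 37C to compounds at 15 concentrations (0.76% DMSO final). Viability by CellTiter-Glo luminescence after 30 min at room temperature.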

[6] = qHTS assay to identify small molecule antagonists of the estrogen related receptor (ERR) signaling pathway from Tox21 library (AID 1224848); further: nearly all actives have a fitted effect of over 50% in size
Outline: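 First, 2,000 ERR cells per well were plated and held 6 h at 37 C/5% CO2. Next, compounds in DMSO were pinned in and left 18 h at 37 C. Finally, ONE-Glo was added and luminescence read after 30 min at room temperature.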

[7] = qHTS assay to identify small molecule agonists of the estrogen related receptor (ERR) signaling pathway from Tox21 library (AID 1224849; calls by dose curve; further: nearly all actives have a fitted effect of over 15% in size); settings: ERR reporter cell line, ONE-Glo luciferase, 18 h; at 92.4 µM (top of the series) unless noted
Outline: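 Luminescent agonist read-out (One-Glo, 30-minute room-temperature incubation) following 18-hour compound treatment at 37 C of the ERR cell line, which had been plated 6 hours before dosing.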

[8] = qHTS RealTime-Glo MT Cell Viability Assay in HepG2 cells - 24 hour (AID 1224867); further: nearly all actives have a fitted effect of over 50% in size
Outline: (§1)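 HepG2 cells (600/well) were dispensed with RealTime-Glo reagents, incubated 5 h at 37 °C, then treated with compounds in DMSO for up to 40 h. Nonlytic NanoLuc luminescence reflecting viable cells was read at each stated time point.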

[9] = qHTS RealTime-Glo MT Cell Viability Assay in HEK293 cells - 32 hour (AID 1224868); further: top concentration of the series differs between compounds; nearly all actives have a fitted effect of over 50% in size
Outline: (§2)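 HEK293 cells seeded with NanoLuc/prosubstrate reagent, rested 5 h at 37 C, then dosed and kept at 37 C up to 40 h. Nonlytic real-time luminescence from viable cells read at 0, 8, 16, 24, 32 and 40 h.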

[10] = A CellTox Green Cytotoxicity Assay to monitor cytotoxicity in HEK293 cells - 0 hour (AID 1224869); further: nearly all actives have a fitted effect of over 50% in size
Outline: (§3)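 Fluorescence from a DNA-binding dye excluded by viable cells was measured repeatedly in the same HEK293 wells (600 cells/well) during continuous compound exposure at 37 C. Each assay gives one read point: 0, 8, 16, 24, 32 or 40 h.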

[11] = qHTS RealTime-Glo MT Cell Viability Assay in HepG2 cells - 40 hour (AID 1224870); further: nearly all actives have a fitted effect of over 50% in size
Outline: (§4)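 HepG2 cells mixed with RealTime-Glo MT reagents (NanoLuc plus cell-permeant prosubstrate) were seeded at 600 cells/well, incubated 5 h at 37 C/5% CO2, then pinned with compounds in DMSO; nonlytic luminescence tracked viability during 40 h treatment.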

[12] = A CellTox Green Cytotoxicity Assay to monitor cytotoxicity in HEK293 cells - 40 hour (AID 1224871); further: nearly all actives have a fitted effect of over 45% in size
Outline: as §3

[13] = qHTS RealTime-Glo MT Cell Viability Assay in HEK293 cells - 16 hour (AID 1224872)
Outline: as §2

[14] = qHTS RealTime-Glo MT Cell Viability Assay in HepG2 cells - 8 hour (AID 1224873); further: nearly all actives have a fitted effect of over 55% in size
Outline: as §4

[15] = qHTS RealTime-Glo MT Cell Viability Assay in HEK293 cells - 40 hour (AID 1224874); settings: RealTime-Glo luminescence; max response: active compounds read low; further: nearly all actives have a fitted effect of over 50% in size
Outline: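 Luminescence, which tracks viable cell number through reduction of the prosubstrate to a NanoLuc substrate, was read over continuous 37 C culture. Cells (600/well) were premixed with reagent and rested 5 h before 23 nL of compound in DMSO was pinned.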

[16] = A CellTox Green Cytotoxicity Assay to monitor cytotoxicity in HEK293 cells - 24 hour (AID 1224875); further: nearly all actives have a fitted effect of over 45% in size
Outline: as §3

[17] = A CellTox Green Cytotoxicity Assay to monitor cytotoxicity in HepG2 cells - 16 hour (AID 1224876); further: nearly all actives have a fitted effect of over 45% in size
Outline: (§5)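 Real-time cytotoxicity: fluorescence of a cell-impermeant cyanine dye binding DNA of dead HepG2 cells, measured repeatedly (0–40 h) during compound exposure at 37 C. Cells seeded 600/well with reagent, dosed after 5 h.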

[18] = qHTS RealTime-Glo MT Cell Viability Assay in HepG2 cells - 32 hour (AID 1224877); further: nearly all actives have a fitted effect of over 55% in size; further: potency means the concentration at half of the fitted maximal effect
Outline: as §1

[19] = A CellTox Green Cytotoxicity Assay to monitor cytotoxicity in HepG2 cells - 24 hour (AID 1224878); further: nearly all actives have a fitted effect of over 45% in size
Outline: as §5

[20] = A CellTox Green Cytotoxicity Assay to monitor cytotoxicity in HepG2 cells - 40 hour (AID 1224879); further: nearly all actives have a fitted effect of over 40% in size
Outline: as §5
On the % scale 0 is the no-effect control and ±100 the full control effect.

Thyrotropin receptor (Homo sapiens), sequence (P16473 whole entry, looked up): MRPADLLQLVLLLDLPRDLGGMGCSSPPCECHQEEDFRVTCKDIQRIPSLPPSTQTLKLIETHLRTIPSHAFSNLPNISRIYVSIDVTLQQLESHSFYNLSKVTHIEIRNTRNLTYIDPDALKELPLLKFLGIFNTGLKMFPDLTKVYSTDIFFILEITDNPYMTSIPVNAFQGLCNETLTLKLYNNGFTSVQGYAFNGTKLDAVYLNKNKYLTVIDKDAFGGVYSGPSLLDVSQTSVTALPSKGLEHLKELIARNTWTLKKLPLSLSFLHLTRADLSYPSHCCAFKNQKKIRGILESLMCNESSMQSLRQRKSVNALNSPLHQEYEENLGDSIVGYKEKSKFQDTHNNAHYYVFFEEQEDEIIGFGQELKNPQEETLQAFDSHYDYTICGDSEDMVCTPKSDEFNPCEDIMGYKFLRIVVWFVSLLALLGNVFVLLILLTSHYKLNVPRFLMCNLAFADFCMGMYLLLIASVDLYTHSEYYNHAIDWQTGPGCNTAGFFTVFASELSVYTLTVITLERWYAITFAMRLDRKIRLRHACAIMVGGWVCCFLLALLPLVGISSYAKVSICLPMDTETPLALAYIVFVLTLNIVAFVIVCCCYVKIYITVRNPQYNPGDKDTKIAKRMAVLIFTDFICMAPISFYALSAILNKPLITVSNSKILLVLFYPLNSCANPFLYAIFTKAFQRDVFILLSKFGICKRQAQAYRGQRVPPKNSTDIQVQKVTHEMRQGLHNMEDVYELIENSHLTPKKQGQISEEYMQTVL

CC(C)=CC(=O)C=C(C)C
inactive: Potency [1] | Potency [2] | Potency [3] | outcome [4] | Potency [5] | Potency [6] | activity change, positive = activation [7] 0.257% | Potency [8] | Potency [9] | Potency [10] | Potency [11] | Potency [12] | Potency [13] | Potency [14] | max response [15] 9.12% | Potency [16] | Potency [17] | Potency [18] | Potency [19] | Potency [20]

CCC1(CO)COCOC1
inactive: Potency [1] | Potency [2] | Potency [3] | outcome [4] | Potency [5] | activity change, positive = activation [7] 7.78% | Potency [8] | Potency [9] | Potency [10] | Potency [11] | Potency [12] | Potency [13] | Potency [14] | max response [15] -7.69% | Potency [16] | Potency [17] | Potency [19] | Potency [20]

CCCCCCC(C)(C)C(=O)O
inactive: Potency [1] | Potency [2] | Potency [3] | outcome [4] | Potency [5] | activity change, positive = activation [7] -23% | Potency [8] | Potency [9] | Potency [10] | Potency [11] | Potency [12] | Potency [13] | Potency [14] | max response [15] 4.14% | Potency [16] | Potency [17] | Potency [19] | Potency [20]

C[C@@]12CCC[C@H]1[C@@H]1CC[C@H]3C[C@@H](O)CC[C@]3(C)[C@H]1CC2
inactive: Potency [1] | Potency [2] | Potency [3] | outcome [4] | Potency [5] | activity change, positive = activation [7] -6.1% [at 42.5 µM] | Potency [8] | Potency [9] | Potency [10] | Potency [11] | Potency [12] | Potency [13] | Potency [14] | max response [15] 5.8% | Potency [16] | Potency [17] | Potency [18] | Potency [19] | Potency [20]

CCCCCCCCCI
active: Potency [1] 24.8 µM | Potency [18] 35.3 µM
inactive: Potency [2] | Potency [3] | outcome [4] | Potency [5] | Potency [6] | activity change, positive = activation [7] 3.18% | Potency [9] | Potency [10] | Potency [12] | Potency [13] | Potency [14] | max response [15] -1.11% | Potency [16] | Potency [17] | Potency [19] | Potency [20]

O=C(O)C[C@H](NC(=O)OCc1ccccc1)C(=O)O
inactive: Potency [1] | Potency [2] | Potency [3] | outcome [4] | Potency [5] | Potency [8] | Potency [9] | Potency [10] | Potency [11] | Potency [12] | Potency [14] | max response [15] -0.276% | Potency [16] | Potency [17] | Potency [18] | Potency [19] | Potency [20]

C[C@]1(Cn2ccnn2)[C@H](C(=O)O)N2C(=O)C[C@H]2S1(=O)=O
inactive: Potency [1] | Potency [2] | Potency [3] | outcome [4] | Potency [5] | Potency [8] | Potency [9] | Potency [10] | Potency [11] | Potency [12] | Potency [13] | Potency [14] | max response [15] 2.48% | Potency [16] | Potency [17] | Potency [18] | Potency [19] | Potency [20]
